Common to all, as to experiment: NCI-60 one-dose screen, 48 h (100 = growth as untreated, 0 = no growth, -100 = all killed)
Common to all, as to conditions: 10 µM unless noted

In test [1] the test system is DU-145 prostate.
Test [2] has as its system K-562 leukemia.
Test [3] relates to MALME-3M melanoma.
For test [4], the system named is MDA-MB-231 breast.
Test [5] concerns RXF 393 renal.
The subject of test [6] is SF-268 CNS.
In test [7] the test system is SF-295 CNS.
For test [8], the system named is SF-539 CNS.
Test [9] deals with UACC-257 melanoma.
For test [10], the system named is M14 melanoma.
The test system of test [11] is HT29 colon.
In test [12] the test system is SNB-75 CNS.
For test [13], the system named is SNB-19 CNS.
Test [14] deals with U251 CNS.
In test [15] the test system is PC-3 prostate.
Test [16] has as its system SK-MEL-5 melanoma.
For test [17], the system named is UACC-62 melanoma.
For test [18], the system named is LOX IMVI melanoma.
Test [19] deals with SK-MEL-28 melanoma.
The test system of test [20] is HCT-15 colon.

Compounds without any hit were thinned out: in the full panel of roughly 83,000, 20% have a hit.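 Results are percent growth after 48 hours of single-concentration exposure. 100 means growth as in untreated cells, lower positive values show inhibition; negative values down to -100 show cell death.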 Unmarked numbers belong to inactive results. Active and inactive are the calls of the source. The calls were made as follows: active = growth percent below 10; inactive = the rest.

For `CCCCCN(CCCCC)CC(O)c1cc(C)c2ccc3cc(C(C)C)ccc3c2c1` (stereo unspecified), the growth in test [1] is -77.1% (active); in test [2] it was -16.2% (active); in test [3] it was 53.9%; in test [4] it was -47.6% (active); in test [5], -88.2% (active); in test [6] it was -61.7% (active). Moreover, the growth is 103% in test [7]; -78.3% (active) in test [8]; 105% in test [9]; 20.3% in test [10]; -43.9% (active) in [11]; 75.8% in [12]. The growth is 7.47% (active) in [13]; -87.4% (active) in test [14]; 53.3% in [15]; 79.1% in test [16]; 91.3% in test [17]; -93.9% (active) in test [18]. Further, the growth in [19] was 88.1%.

Consider `COc1ccc(Oc2nc(Nc3ccc(N4CCOCC4)cc3)ncc2NC(=O)Nc2cc(OC)cc(OC)c2)cc1`, for which the growth in test [1] is 12.8%; in test [2], 19.9%; in test [3], 7.76% (active); in test [4], 1.79% (active); in test [5], -29.2% (active); in test [6], 34.3%. Besides, the growth was 34.4% in test [7]; -32.5% (active) in [8]; 35.9% in test [9]; 21.4% in test [10]; 82.9% in [20]; -32.8% (active) in [11]. The growth in [12] was 53.3%; in [14], -35.8% (active); in [15], 11.6%; in [16] it was -32.8% (active); in test [17], -8.63% (active); in test [19] it was 5.33% (active).

As for `CN(Cc1ccccc1)c1nc(Cl)c(C2CC(c3ccccc3)=NN2c2ccccc2)s1` (stereo unspecified), the growth in test [1] was 102%; in [2], 79.9%; in test [3], 90.3%; in [4], 101%; in test [5] it was 101%; in test [6] it was 86.6%. Also, the growth is 101% in [7]; 98.9% in test [8]; 93% in [9]; 96.6% in test [10]; 80.8% in [11]; 82.3% in test [12]. For the same molecule, the growth in test [13] is 100%; in test [14] it was 90.2%; in test [15], 83.2%; in test [16], 98.8%; in [18], 88.4%; in test [19] it was 98.2%.

In the case of `COc1cc(OC)c(C(=O)C(CN(C)C)CN(C)C)cc1OC`, the growth in [1] was 87.3%; in test [2], -42.3% (active); in test [3] it was -87.8% (active); in test [4] it was -59.7% (active); in [5], -75% (active); in test [6] it was 99.1%. The growth is 101% in test [7]; 67.7% in test [8]; 8.98% (active) in test [9]; -31.6% (active) in test [10]; 2.66% (active) in [11]; 91.4% in [12]. For the same molecule, the growth in test [13] was 102%; in test [14] it was 101%; in [15], 94.5%; in test [16], 101%; in [17] it was 19.2%; in test [18], -68.8% (active). Besides, the growth in [19] was 21.8%.

Consider `COc1ccc(/C=C/C(=O)c2cc(OC)c(OC)c(OC)c2)cc1OCC(=O)Nc1nc2ccc(OC(F)(F)F)cc2s1`, for which the growth in [1] was -30.3% (active); in [2], 5.93% (active); in [3], 26.8%; in test [4], -16.1% (active); in test [5], -29.7% (active); in test [6] it was 9.91% (active). The growth is 0.996% (active) in [7]; -58.4% (active) in test [8]; 68.6% in [9]; 1.09% (active) in [10]; 20.1% in test [11]; -33.1% (active) in test [12]. The growth was 12.9% in [13]; -45.9% (active) in [14]; 33.4% in test [15]; 2.06% (active) in test [16]; 60% in test [17]; -22.9% (active) in [18]. In addition, the growth in test [19] was 36.4%.

`Clc1ccc(-c2cc(-c3ccccc3)nc(NCCNc3ccnc4cc(Cl)ccc34)n2)cc1`: the growth was 13.1% in test [1]; 0.266% (active) in test [2]; -62.7% (active) in [3]; -69.2% (active) in [4]; 26% in test [5]; 3.04% (active) in [6]. The growth is 73.2% in [7]; 74.5% in test [8]; 13.3% in [9]; -69.7% (active) in [10]; -72.7% (active) in [20]; -16.2% (active) in test [11]. The growth in [12] was 75.7%; in [14], -85.9% (active); in test [15], 16.3%; in [16], 30.7%; in [18], -76.7% (active); in test [19], -62.1% (active).

Take `COc1ccc(C2=CN3CC=CC3CC2=O)cc1` (stereo unspecified): the growth in test [1] was 98.9%; in [2], 98.4%; in test [3] it was 81.6%; in test [4] it was 105%; in test [5], 110%; in test [6] it was 98.2%. Further, the growth in test [7] was 93.3%; in test [8] it was 95%; in test [9] it was 92.9%; in [10], 106%; in test [11] it was 90.5%; in test [12], 90.9%. In addition, the growth in test [13] is 105%; in test [14], 94.5%; in test [15], 92.1%; in [16] it was 100%; in test [17], 105%; in test [19] it was 102%.

As for `Cc1ccc(C=C2C(=O)NC(=O)NC2=O)cc1`, the growth in test [1] was 108%; in test [2] it was 86.1%; in test [3] it was 101%; in [4], 118%; in test [5], 113%; in test [6], 100%. The growth was 104% in test [7]; 111% in test [8]; 94% in test [9]; 101% in [10]; 103% in test [11]; 92.5% in test [12]. For the same molecule, the growth in test [14] is 99%; in test [15], 95.9%; in test [16], 100%; in test [17] it was 102%; in test [18] it was 98.6%; in test [19], 107%.

Consider `O=C(O)c1cn(C2CC2)c2cc(N3CCN(C(=O)Nc4nc(-c5ccc(Br)cc5)cs4)CC3)c(F)cc2c1=O`, for which the growth in test [1] was 17%; in test [2], 18%; in test [3], 29.3%; in [4], 28.9%; in test [5] it was 25.2%; in test [6], 24.2%. The growth is 19.5% in test [7]; 23.6% in [8]; 3.57% (active) in test [9]; 23.7% in test [10]; 9.27% (active) in test [11]; 24% in [12]. For the same molecule, the growth in [13] was 19.7%; in test [14], 12.7%; in test [15], 19.2%; in test [16], -41% (active); in test [17], -1.55% (active); in [18], -9.03% (active). The growth in [19] was 42.2%.
